# Results published in the supplement of paper PMC13380429.
# Key:
# [1] = test system: Vero E6 infected with SARS-CoV-2; test: morphology score (similarity to uninfected cells); higher = more like uninfected cells; conditions: 24 h
# [2] = test system: Vero E6 infected with SARS-CoV-2; test: SARS-CoV-2 infection rate relative to infected DMSO; higher = more infection, active = 60 or less; conditions: 24 h
SMILES,morphology score [1],SARS-CoV-2 infection rate [2]
CC(=O)c1cc2c(o1)C(=O)c1ccccc1C2=O [napabucasin] (0.833333 µM),0.309,89% (inactive)
COc1cc([C@@H]2c3cc4c(cc3[C@@H](O[C@@H]3O[C@@H]5CO[C@@H](C)O[C@H]5[C@H](O)[C@H]3O)[C@H]3COC(=O)[C@H]23)OCO4)cc(OC)c1OP(=O)(O)O [etoposide-phosphate] (10 µM),0.101,94.5% (inactive)
COc1ccccc1N1CCN(CCN2C(=O)c3ccccc3C(C)(C)C2=O)CC1 (10 µM),0.213,100% (inactive)
COCCNC(=O)Cn1cnc([N+](=O)[O-])n1 [sanazole] (10 µM),0.122,93% (inactive)
Cc1ccccc1-n1c(CF)nc2ccc(N)cc2c1=O [afloqualone] (10 µM),0.166,96% (inactive)
O=C(O)c1nn(Cc2ccc(Cl)cc2Cl)c2ccccc12 [lonidamine] (10 µM),0.0313,110% (inactive)
Cc1cc(C(=O)NOCCO)c(Nc2ccc(I)cc2F)n(C)c1=O (10 µM),-0.0952,107% (inactive)
CCCCCCCCCCCCCCCC(=O)OC[C@H](O)[C@H]1OC(=O)C(O)=C1O [L-ascorbyl-6-palmitate] (10 µM),-0.0423,112% (inactive)
Cc1cnc(CNC(=O)c2c(=O)c3ccc(N4CCCN(C)CC4)nc3n3c2sc2ccccc23)cn1 (0.833333 µM),0.0323,109% (inactive)
Oc1ccc2c3c1O[C@H]1c4c(c5ccccc5n4Cc4ccccc4)C[C@@]4(O)[C@@H](C2)N(CC2CC2)CC[C@]314 [N-benzylnaltrindole] (0.833333 µM),0.148,102% (inactive)
